BAZ2B inh: blocks human BAZ2B. AID 504333. Q9UIF8. Potency, µM (top dose mostly 114 µM), without a hit: at the top dose activity change, negative = inhibition, actives largely listed as inhibitors. 4.4% of 360,000 active. AlphaScreen BAZ2B-H3K14Ac peptide displacement; note: % is set by controls: 0 for no effect and ±100 for the full control effect; nearly all actives have a fitted effect of over 60% in size
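BAZ2B 50 nM plus b-H3(5-23)K14Ac 50 nM, PBS pH 7.4/0.01% Tween-20, 30 min RT; compound added (max 110 uM), 30 min RT; streptavidin donor/Ni-chelate acceptor beads 10 ug/mL final, 20 min dark; AlphaScreen read.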
JMJD2A Tudor: inhibitors of human JMJD2A Tudor domain. AlphaScreen JMJD2A-Tudor / H3K4me3 peptide binding. Potency, µM (series often up to 114 µM), for inactives: at the highest dose activity change, negative = inhibition, usual class: inhibitors. 4.4% of 390,000 active. AID 504339; note: % is set by controls: 0 for no effect and ±100 for the full control effect; nearly all actives have a fitted effect of over 50% in size
Target sequence (O75164 whole entry, looked up, the tested form may be a part): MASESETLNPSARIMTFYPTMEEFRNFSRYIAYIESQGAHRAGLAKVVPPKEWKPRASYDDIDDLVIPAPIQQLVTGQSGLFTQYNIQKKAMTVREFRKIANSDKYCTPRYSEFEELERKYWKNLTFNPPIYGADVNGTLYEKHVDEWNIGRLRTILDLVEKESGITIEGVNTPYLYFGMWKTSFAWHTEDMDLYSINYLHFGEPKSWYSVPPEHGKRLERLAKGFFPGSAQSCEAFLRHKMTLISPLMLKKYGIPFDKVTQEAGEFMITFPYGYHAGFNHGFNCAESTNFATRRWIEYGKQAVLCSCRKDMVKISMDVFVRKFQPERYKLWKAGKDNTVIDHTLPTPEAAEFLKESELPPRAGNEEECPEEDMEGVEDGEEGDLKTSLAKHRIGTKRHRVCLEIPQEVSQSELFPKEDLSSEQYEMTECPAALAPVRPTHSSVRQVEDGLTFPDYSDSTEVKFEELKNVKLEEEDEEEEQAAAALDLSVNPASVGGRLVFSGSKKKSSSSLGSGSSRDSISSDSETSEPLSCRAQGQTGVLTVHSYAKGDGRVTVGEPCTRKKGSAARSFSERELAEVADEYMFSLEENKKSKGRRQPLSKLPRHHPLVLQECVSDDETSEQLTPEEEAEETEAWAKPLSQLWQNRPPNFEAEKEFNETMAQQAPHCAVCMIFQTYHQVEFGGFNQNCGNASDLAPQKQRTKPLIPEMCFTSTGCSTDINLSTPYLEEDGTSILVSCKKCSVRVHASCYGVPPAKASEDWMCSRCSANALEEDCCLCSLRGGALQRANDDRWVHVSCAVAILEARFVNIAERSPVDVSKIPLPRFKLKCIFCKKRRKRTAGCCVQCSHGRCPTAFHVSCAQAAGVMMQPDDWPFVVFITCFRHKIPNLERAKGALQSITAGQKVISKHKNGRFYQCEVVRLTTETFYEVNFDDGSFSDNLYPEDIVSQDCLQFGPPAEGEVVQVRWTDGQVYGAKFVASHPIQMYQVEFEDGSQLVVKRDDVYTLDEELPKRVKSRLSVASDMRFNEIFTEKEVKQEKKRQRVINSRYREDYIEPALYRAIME
G9a block: blocks human histone lysine methyltransferase G9a. Q96KQ7. G9a H3K9 monomethylation, AlphaScreen, 2 h. Potency, µM (series often up to 102 µM), for the others: at the top dose activity, negative = inhibition, usual class: inhibitors. 8.8% of 350,000 active. AID 504332; note: % is set by controls: 0 for no effect and ±100 for the full control effect; nearly all actives have a fitted effect of over 75% in size
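G9a (20 nM) was preincubated 15 min with compound, then reacted 2 h at room temperature with 500 nM biotin-H3K9 peptide and 20 µM SAM. Monomethyl-H3K9 detected by AlphaScreen using anti-H3K9me1 antibody.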
Sfp PPTase inh: Sfp phosphopantetheinyl transferase inhibition. Q9F4F7. Potency, µM, for inactives: largest response in the series, negative = inhibition, usual class: inhibitors. AID 1490. 3.5% of 310,000 active. Biochemical Sfp PPTase activity, qHTS;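 note: the enzyme is Sfp with the accession as filed and its product quenches rhodamine fluorescence; 0% = enzyme reaction without inhibitor and -100% = no enzyme wells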
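Compounds were incubated with enzyme (final 15 nM) for 15 min at room temperature before substrate addition started the reaction. Fluorescence at 525 nm excitation, 598 nm emission was recorded immediately and after 30 minutes.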
HP1b chromo inh: HP1-beta chromodomain-methylated histone interaction inhibition. AlphaScreen HP1-beta / biotin-H3K9me3 peptide binding. AID 540317. Potency, µM (highest dose often 114 µM), inactives show at the highest dose activity change, negative = inhibition, actives largely listed as inhibitors. 0.56% of 390,000 active; note: nearly all actives have a fitted effect of over 70% in size
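HP1-beta protein (50 nM final) preincubated 30 min at room temperature with biotinylated H3(1-18)K9me3 peptide (50 nM) in PBS pH 7.4, 0.01% Tween-20, then compound added for 30 min. AlphaScreen streptavidin donor/nickel chelate acceptor beads (10 ug/mL final), 30 min dark, luminescence read.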
An asterisk follows results filed as active; ? = inconclusive; . = no result shown; [ ] = another dose, or the depositor's remark. Most compounds without a hit are left out; they make up all but 12% or so of the library. Calls come from the whole dose curve; as a rule, active = well fitted curve in the direction sought with a large enough effect; inconclusive = small, poorly fitted or top-dose-only effect, or another doubt; inactive = no such curve, though single readings can be large; an effect the other way counts as inactive or inconclusive. Potency is the fitted concentration of half-maximal effect.

SMILES	BAZ2B inh	JMJD2A Tudor	G9a block	Sfp PPTase inh	HP1b chromo inh
COc1cc(NC(=O)c2nc3cc(C)c(C)cc3n(C)c2=O)cc(OC)c1OC	3.1%	3.8%	14.2%[59 µM]	.	43.7%
CC(=O)c1cccc(CN2CCc3ccc(NC(=O)C4CCCO4)cc3C2)c1 (configuration not stated)	-0.8%	-10.3%	83.6%	5.8%	32.2%
O=C(COC(=O)Cn1cnc2ccccc21)Nc1ccc2c(c1)C(=O)c1ccccc1C2=O	-11.7%	-11.4%	?	-21.4%	29.1%
O=C(O)CCn1c(CO)nc2ccccc21	56.2µM*	-11.1%	3.0%	6.8%	-6.6%
CCCCC(OC(=O)CNC(=O)c1ccccc1)C(=O)Nc1cc(C(F)(F)F)ccc1Cl (configuration not stated)	.	-11.6%	.	.	.
CCOc1ccc(N(CC(=O)N/N=C/c2ccccn2)S(=O)(=O)c2ccc(Cl)cc2)cc1	-1.7%	-35.8%	-1.7%	3.6%	37.1%
S=C(NCCCN(Cc1ccc(Cl)cc1)c1ccc(Br)cn1)NCc1ccc2nc[nH]c2c1	.	50.1µM*	.	.	-15.3%
O=C(NCc1ccc(F)cc1)C(=O)NCC(c1cccs1)S(=O)(=O)c1cccs1 (configuration not stated)	3.4%	-11.7%	1.9%[59 µM]	.	29.9%
COc1ccc(-c2nnc3ccc(SC)nn23)cc1	4.2%	-7.6%	-0.7%	-3.4%	29.9%
CCC1=Nc2ccccc2NC2=C1C(=O)CCC2	50.1µM*	-37.7%	?	35.5µM*	1.9%
CN1CCc2c(n(CC(O)CN(CCO)CCO)c3ccccc23)C1=O (configuration not stated)	-15.5%	-28.4%	35.5µM*	?	49.9%
CC12CC3CC(C)(C1)CC(C(=O)N1CCCC1)(C3)C2	-15.3%	-4.8%	42.4%	3.5%	17.5%
Cc1ccc(C2/C(=C(/O)c3ccccc3)C(=O)C(=O)N2CCN2CCOCC2)o1 (configuration not stated)	-30.1%	-28.8%	?	-1.4%	34.6%
O=C(CCN1CCN(c2ccccn2)CC1)Nc1ccc(F)cc1	5.3%	11.5%	10.7%	6.2%	22.8%
CCCn1c(=O)c2ccccc2n2c(SCC(=O)NCc3cccs3)nnc12	-1.0%	25.1µM*	?	-22.5%	1.7%
COc1cc(OC)c(NC(=O)N2CCc3cc(OC)c(OC)cc3C2CC(=O)O)cc1Cl (configuration not stated)	-25.7%	-5.3%	-14.7%[12.7 µM]	.	11.5%
O=S(=O)(NCC(c1cccnc1)N1CCN(c2ccccc2)CC1)c1cccs1 (configuration not stated)	?	-26.1%	?	-7.6%	0.4%
O=[N+]([O-])c1ccc(N=NNc2ccccc2)cc1	28.2µM*	25.1µM*	22.4µM*	-10.8%	?
CCCCN(CCCNC(=O)CN1N=C(c2ccccc2)CCC1=O)c1ccccc1	?	?	?	.	-33.7%
CCOCC(=O)Nc1cc(S(=O)(=O)N2CCOCC2)ccc1N1CCCCC1	?	89.1µM*	7.08µM*	11.2µM*	?
CCOC(=O)C(C)Sc1ccc2nnc(-c3ccc(OCC)cc3)n2n1 (configuration not stated)	.	0.0%[57.1 µM]	.	.	16.6%[57 µM]
Cc1ccc(S(=O)(=O)NC(=O)COc2ccc([N+](=O)[O-])cc2)cc1	-4.2%	-15.1%	?	18.0%	2.1%
COc1ccc(-n2c(Cc3cccn3C)nnc2SCC(=O)Nc2cc(Cl)ccc2OC)cc1	?	?	39.8µM*	-6.7%	-22.7%
CCOC(=O)C1CCCN(C(c2ccccn2)c2c(C)[nH]c3ccccc23)C1 (configuration not stated)	-32.6%	-7.0%	1.41µM*	44.7µM*	5.2%
O=C(O)CCNc1ccc(NCCC(=O)O)c2c1C(=O)c1ccccc1C2=O	11.2µM*	22.4µM*	12.6µM*	-12.8%	14.1µM*
SMILES	BAZ2B inh	JMJD2A Tudor	G9a block	Sfp PPTase inh	HP1b chromo inh
N#CC1(NC(=O)COC(=O)c2ccccc2[N+](=O)[O-])CCCCC1	-2.8%	-13.0%	9.9%[0.501 µM]	.	11.9%
Cc1cc(OCC(=O)OCC(=O)N(C)c2c(N)n(Cc3ccccc3)c(=O)[nH]c2=O)ccc1Cl	-4.3%	-11.7%	6.31µM*	.	44.2%
COc1cc([N+](=O)[O-])cc(/C=N/NC(=O)c2cc(C)nc3ccccc23)c1O	20µM*	22.4µM*	-6.1%	13.2%	27.5%
Cc1ccc(Cn2c(=O)n(-c3ccc(C)c(C)c3)c(=O)c3c(C)c(C)sc32)cc1	28.7%	-3.8%	15.9%[59 µM]	.	22.3%
O=C(NNC(=O)c1cccc2ccccc12)c1ccc(Br)cc1	.	0.7%	.	.	28.2%
CC(=O)c1cccc(NC(=O)CSC(=O)c2ccccc2)c1	5.0%	5.2%	20µM*	-14.3%	46.6%
CCOC(=O)C1CCCN(c2ncnc3c2nnn3C)C1 (configuration not stated)	1.9%	-15.3%	-10.2%[59 µM]	.	51.1%
CN1CCN(CCCNC(=O)Cn2c(-c3cccs3)cc3ccccc32)CC1	-12.2%	-25.4%	-12.3%[59 µM]	.	14.2%
CCCCN(CC)CCNC(=O)Cn1cnc2sc(C)c(S(=O)(=O)N3CCN(c4ccccc4OC)CC3)c2c1=O	-3.2%	-21.5%	-4.8%[59 µM]	.	7.6%
CCOC(=O)c1ccc(-n2c(-c3ccc(C)cc3)c(C)n3c4c(=O)n(C)c(=O)n(C)c4nc23)cc1	-14.5%	-13.8%	-1.5%[59 µM]	.	22.1%
CC(C)c1ccc(NC(=O)C(c2ccccc2)N(C)C(=O)CCc2c[nH]c3ccccc23)cc1 (configuration not stated)	.	?	.	.	3.0%
CCCCCCCC(=O)C(C)C(=O)N(C)[C@H](Cc1ccc(OC)cc1)C(=O)N(C)[C@H](C(N)=O)C(C)C (some centres not stated)	.	-16.4%	.	.	18.1%
COc1ccc(S(=O)(=O)CC(=O)c2cc3cc(Br)ccc3oc2=O)cc1	44.7µM*	?	25.1µM*	-22.7%	-15.6%[57 µM]
Cc1ccc(CSc2nnc(SCC(=O)N/N=C/C=C/c3ccco3)s2)cc1	50.1µM*	-12.8%	?	39.8µM*	5.5%
Cc1ccccc1OCc1nc2ccccc2c(=O)n1/N=C/c1ccco1	-30.2%	-10.5%	?	-4.2%	4.3%
COc1ccccc1CNC(=O)c1ccc(-c2ccccc2Cl)o1	?	-2.8%	28.2µM*	?	66.3%
CCN(CC)C(=O)c1csc(Nc2cccc3ccccc23)n1	?	-30.3%	39.8µM*	-10.3%	6.2%
Cc1nnsc1C(=O)Oc1ccc(C#N)cc1	?	89.1µM*	15.8µM*	.	17.2%
CC(C)C[C@@H](CC(=O)N[C@H](CC(=O)N[C@@H]1CCCC[C@H]1C(=O)N[C@H](CC(=O)N[C@@H](CCC(=O)O)CC(=O)O)CC(C)C)C(C)C)NC(=O)[C@@H]1CCCC[C@H]1N	.	.	.	-15.5%	.
O=C(Nc1cccc(Cl)c1)C1C2C=CC3(O2)C1C(=O)N(CCCN1CCCCC1)C3C(=O)NC1CCCCC1 (configuration not stated)	2.4%	-11.4%	?	15.1%	-10.1%
CC12CCC(c3c1nc1ccccc1[n+]3[O-])C2(C)C (configuration not stated)	4.0%	44.7µM*	9.9%[59 µM]	8.3%	5.2%
